Only some compounds are listed: those with a hit (about 0.35% of all), similar ones and a draw of the others.
Vif-APOBEC3F blk: qHTS for Inhibitors of Vif-A3F Interactions: qHTS | HeLa A3F-eYFP + Vif (tagged APOBEC3F with the HIV-1 protein that degrades it), YFP fluorescence increase | Potency, µM (doses to about 46.1 µM) | 390,000 compounds, 0.2% hits | AID 602313, 2012; further: nearly all actives have a fitted effect of over 65% in size
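HeLa cells stably expressing Vif plus C-terminally eYFP-tagged A3F were seeded, incubated overnight at 37 deg C, dosed with compound, incubated overnight again at 37 deg C. Yellow fluorescence (Ex 488/Em 500-530) reported blocked Vif-mediated A3F-eYFP degradation.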
Glioma ERSR ind: qHTS for Inducers of the Endoplasmic Reticulum Stress Response (ERSR) in Human Glioma: qHTS. 420,000 compounds, 0.02% hits. Potency, µM, hits mostly activators. U87-MG GRP78 promoter luciferase reporter, 16 h; further: series mostly up to about 76 µM; nearly all actives have a fitted effect of over 35% in size
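Stably transfected U87-MG human glioma cells carrying a GRP78-based luminescent sensor were seeded at 1000 cells/well, pin-dosed with compounds and incubated 16 h. Luciferase reagent was then added, and end-point luminescence was read after 10 min at room temperature.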
Epigenetic reg: Quantitative High-Throughput Screen for Regulators of Epigenetic Control. Potency, µM (top dose mostly 53.9 µM), actives largely listed as activators. murine LDR cells, GFP reporter derepression, 30 h. AID 1865, 2009. 280,000 compounds, 0.2% hits; further: nearly all actives have a fitted effect of over 60% in size
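Derepression of a silenced CMV-GFP reporter in murine LDR cells is scored by enumerating GFP-positive cells with a laser-scanning microplate cytometer after 30 hours of treatment at 37 C.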
Vif-APOBEC3G blk: qHTS for Inhibitors of Vif-A3G Interactions: qHTS; DNA dC->dU-editing enzyme APOBEC-3G (Homo sapiens), Q9HC16; HeLa A3G-eYFP + Vif (tagged APOBEC3G with the HIV-1 protein that degrades it), YFP fluorescence, overnight; Potency, µM (highest dose often 46.1 µM), hits mostly inhibitors; 410,000 compounds, 0.076% hits; further: nearly all actives have a fitted effect of over 60% in size
Target sequence (Q9HC16 whole entry, looked up): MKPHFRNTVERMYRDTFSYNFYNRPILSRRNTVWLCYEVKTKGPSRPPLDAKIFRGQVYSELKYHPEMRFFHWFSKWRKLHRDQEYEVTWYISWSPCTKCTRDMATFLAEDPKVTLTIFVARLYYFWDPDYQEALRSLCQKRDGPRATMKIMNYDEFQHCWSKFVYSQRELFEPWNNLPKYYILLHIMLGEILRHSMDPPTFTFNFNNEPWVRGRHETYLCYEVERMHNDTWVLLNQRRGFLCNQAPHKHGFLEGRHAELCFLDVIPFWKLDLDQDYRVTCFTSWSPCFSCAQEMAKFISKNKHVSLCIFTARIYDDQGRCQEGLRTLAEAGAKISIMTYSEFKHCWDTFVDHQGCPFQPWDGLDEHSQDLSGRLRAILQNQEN
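HeLa cells stably expressing Vif and C-terminally eYFP-tagged A3G, seeded overnight at 37 deg C, then exposed to compound by pintool overnight at 37 deg C. Rise in yellow fluorescence (Ex 488/Em 500-530, Acumen) marks blocked Vif-driven A3G degradation.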
C127i cell count: Parental Cell Counter Screen Assay for Epigenetic Modulators: Hit Validation | 60 compounds, 20% hits | Potency, µM, actives largely listed as activators | mouse c127i parental cells, fluorescent cell count, 30 h | shares compounds with Epigenetic reg
HCC4017 tox: HCC4017 Cell Viability Secondary Assay for qHTS Assay for Epigenetic Modulators. Potency, µM (titrated, usually from 46.1 µM), hits mostly cytotoxic. 45 compounds, 30% hits. HCC4017 NSCLC viability, CellTiter-Glo ATP luminescence, 72 h. shares compounds with Epigenetic reg. AID 493071, 2011
H358 viab: H358 Cell Viability Secondary Assay for qHTS Assay for Epigenetic Modulators: Round 2 | shares compounds with Epigenetic reg | H358 NSCLC viability, ATP luminescence, 72 h | Potency, µM (titrated, usually from 46.1 µM), usual class: cytotoxic | 45 compounds, 30% hits | AID 493074, 2011
Each line names hits and unclear results; the compound was inactive in the other large screens (follow-up assays come after a bar, where shown). The call rests on the fitted dose curve; in most records, active means well fitted curve in the direction sought with a large enough effect; inconclusive means small, poorly fitted or top-dose-only effect, or another doubt; inactive means no such curve, though single readings can be large; an effect the other way counts as inactive or inconclusive.

Oc1[nH]c2ccccc2c1N=Nc1ccccn1	none (no result: Epigenetic reg)
O=C(Cc1cccc2ccccc12)N1CCCc2ccccc21	none
CN(C(=O)CSc1nc2ccc(NC(=O)COc3ccccc3Cl)cc2s1)c1ccccc1	none
C=C(C(=O)c1ccccc1)C(C)C(=C)C(=O)c1ccccc1	Vif-APOBEC3F blk inconclusive, Vif-APOBEC3G blk 5µM
Cc1c(Cl)cccc1NC(=O)Cn1c(=O)nc(-c2ccccc2)c2ccccc21	none
O=C(Cn1c(=O)n(Cc2ccc(F)cc2)c(=O)c2sc3ccccc3c21)Nc1ccc(F)cc1F	Epigenetic reg inconclusive | C127i cell count inactive
O=C(Nc1ccc(OC(F)F)cc1)c1nc(S(=O)(=O)Cc2ccccc2F)ncc1Cl	none (no result: Vif-APOBEC3F blk, Epigenetic reg)
Cc1cc(N2CCN(c3ccc([N+](=O)[O-])c4cccnc34)CC2)c2ccccc2n1	Vif-APOBEC3F blk 3.5µM, Epigenetic reg 7.1µM, Vif-APOBEC3G blk inconclusive | C127i cell count 14µM
COC(C[C@H]1O[C@H]1[C@H](O)COCc1ccccc1)OC	none
Cc1cc(C)c2c(NC(=O)CCl)nn(C)c2n1	Glioma ERSR ind 40µM, Epigenetic reg inconclusive
CCOc1ccc(NC(=O)c2nc(S(=O)(=O)Cc3ccccc3F)ncc2Cl)cc1	Epigenetic reg inconclusive | C127i cell count inactive | HCC4017 tox 7.1µM | H358 viab 7.9µM
COC(=O)C1C2CC3c4[nH]c5cc(OC)ccc5c4CCN3CC2CC(OC(=O)CC(C)=O)C1OC (centres undefined)	Vif-APOBEC3F blk 25µM, Vif-APOBEC3G blk inconclusive (no result: Epigenetic reg)
C[C@]12CCC(=O)C=C1CC[C@@H]1[C@@H]2[C@@H](O)C[C@@]2(C)[C@H]1CC[C@]2(O)C(=O)COP(=O)(O)O	none (no result: Vif-APOBEC3F blk, Epigenetic reg, Vif-APOBEC3G blk)
COc1ccc(-n2c(=O)c3ccccc3n(Cc3cccc(C)c3)c2=O)cc1	none
CCN(CC(=O)NCc1ccc(F)cc1)C(=O)/C=C/c1ccc(OC)c(S(=O)(=O)NC(C)C)c1	Vif-APOBEC3G blk 2.8µM (no result: Epigenetic reg)
CC1=CN2C(=N)/C(=C/c3ccc([N+](=O)[O-])o3)C(=O)N=C2S1	Vif-APOBEC3F blk inconclusive, Epigenetic reg inconclusive, Vif-APOBEC3G blk 22µM
Cc1cc(C(=O)CCl)c(C)n1Cc1ccco1	Epigenetic reg 13µM, Vif-APOBEC3G blk inconclusive
O=c1c[n+]([O-])c2ccccc2n1OCc1ccccn1	Epigenetic reg inconclusive, Vif-APOBEC3G blk inconclusive
Cc1cn2c(=O)cc(COC(=O)c3ccc(NC(=O)c4ccccc4C)cc3)nc2s1	none
Cc1ccc(C)c(CN2C(=O)c3ccccc3S(=O)(=O)c3ccc(C(=O)N4CCc5ccccc54)cc32)c1	none (no result: Vif-APOBEC3F blk, Glioma ERSR ind, Vif-APOBEC3G blk)
CC(C)OCc1cc(CN2CCN(c3ccccc3)CC2)c(O)c2ncccc12	Epigenetic reg 2µM
C=C(C(=O)c1ccccc1)C(c1ccccc1)C(C)C(=O)c1ccccc1 (centres undefined)	none
COC(=O)C1=C(C)NC(C)=C(C(=O)NCCCN2CCC(c3ccccc3)(c3ccccc3)CC2)C1c1ccc([N+](=O)[O-])cc1 (centres undefined)	none (no result: Vif-APOBEC3F blk, Epigenetic reg, Vif-APOBEC3G blk)
COc1ccc2nc(N3C(=O)/C(=C/c4ccccc4)NC3=S)sc2c1	Vif-APOBEC3F blk 13µM, Vif-APOBEC3G blk 5µM
CCOn1c(=O)c[n+]([O-])c2ccccc21	Vif-APOBEC3F blk inconclusive, Epigenetic reg 10µM, Vif-APOBEC3G blk inconclusive | C127i cell count inactive | HCC4017 tox inactive | H358 viab inactive
CC(C)Oc1ccccc1C1(c2ccccc2)NC(=O)NC1=O (centres undefined)	none (no result: Epigenetic reg)
Cc1cccc(CN2C(=O)N/C(=C/c3ccc(C)s3)C2=O)c1	Vif-APOBEC3F blk inconclusive, Epigenetic reg inconclusive, Vif-APOBEC3G blk inconclusive
Oc1c(CN2CCN(c3ccccc3)CC2)cc(Br)c2cccnc12	Vif-APOBEC3F blk inconclusive, Epigenetic reg inconclusive
Oc1c(N=Nc2ccccn2)ccc2ccccc12	Epigenetic reg 10µM | C127i cell count inactive | HCC4017 tox 2µM | H358 viab 1.3µM
CC1CCC(NC(=O)c2ccc3c(c2)N(Cc2ccccc2F)C(=O)c2ccccc2S3=O)CC1 (centres undefined)	none
CCOC(=O)c1[nH]c2c(c1Cc1ccccc1)C(=O)CC(c1ccc(OC)cc1)C2 (centres undefined)	none
Cc1cc(=O)oc2c(CN3CCCC3)c(O)ccc12	none (no result: Epigenetic reg)
COC(=O)C1Cc2ccccc2CN1S(=O)(=O)c1ccc(F)cc1 (centres undefined)	none (no result: Epigenetic reg)
Cc1nc(CSc2nsc(/C=C/N(C)C)c2C#N)cs1	Vif-APOBEC3F blk inconclusive, Epigenetic reg 6.3µM, Vif-APOBEC3G blk inconclusive | C127i cell count inactive
Cc1cc(=O)oc2c(O)c(O)ccc12	Glioma ERSR ind 28µM
CSc1ncc(C(=O)Nc2ccc(C(C)=O)cc2)c(C)n1	none (no result: Epigenetic reg)
OCCN1CCN(Cc2ccc3c(c2)CN(Cc2cnc(-c4ccccc4)s2)CCO3)CC1	none (no result: Vif-APOBEC3F blk, Epigenetic reg, Vif-APOBEC3G blk)
CCOCc1cc(CN2CCN(c3cccc(Cl)c3)CC2)c(O)c2ncccc12	Epigenetic reg 3.5µM
COc1cc(Cl)c(C)cc1NC(C)C(=O)Nc1cc(C(F)(F)F)ccc1N1CCOCC1 (centres undefined)	none
CCC(=O)N1CCN(c2ccc(NC(=O)c3ccc([N+](=O)[O-])o3)cc2Cl)CC1	Glioma ERSR ind inconclusive, Epigenetic reg inconclusive | C127i cell count inactive | HCC4017 tox 2.8µM | H358 viab 1.4µM
CC1=NN(c2nc3ccccc3[nH]2)C(=O)C1Cc1ccccc1 (centres undefined)	Vif-APOBEC3F blk inconclusive, Epigenetic reg inconclusive, Vif-APOBEC3G blk inconclusive | C127i cell count inactive | HCC4017 tox 4.4µM | H358 viab 7.9µM
CC(C)(C)c1ccc(OCC(=O)Nc2ccc3c4c(cccc24)C(=O)NC3=O)cc1	Vif-APOBEC3F blk 13µM
Oc1c(CN2CCOCC2)cc(COCc2ccccc2)c2cccnc12	Vif-APOBEC3F blk inconclusive, Epigenetic reg 4µM
Cc1cc(N2CCN(c3ccc(C(F)(F)F)cc3[N+](=O)[O-])CC2)c2ccccc2n1	none (no result: Epigenetic reg)
Cc1ccc(/C=C2/NC(=O)N(Cc3ccccc3)C2=O)s1	Vif-APOBEC3F blk 22µM, Epigenetic reg 25µM, Vif-APOBEC3G blk inconclusive
Cc1sc2nc(CSCC(=O)Nc3ccccc3C#N)[nH]c(=O)c2c1C	Vif-APOBEC3F blk 13µM
COc1ccc(-c2cc(C(=O)NCC(C)C)no2)cc1	none
COCCCN1C(=O)C(CC(=O)NCCCN(C)C)CC(C(=O)N2CCOCC2)=C1C (centres undefined)	none (no result: Vif-APOBEC3F blk, Epigenetic reg)
Oc1c(CNc2ccccc2)cc(COCc2ccccc2)c2cccnc12	none (no result: Epigenetic reg)

Source: PubChem
